Where “and” joins values, the source holds several entries; their conditions need not be identical. Equal entries are not always repeated. Compounds without any hit were thinned out: in the full panel of roughly 79,000, 15% have a hit. Values without a mark were called inactive. Calls of active or inactive are those of the source. Rule as the data show it: active = growth inhibition above about 70%; inactive = the rest.

36 compounds from PubChem BioAssay (NCI) can be followed below.

Assay [1] can be described thus: NCI Yeast Anticancer Drug Screen. Data for the rad50 strain (AID 155).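 Also: 0% = growth of vehicle-only cultures of the same strain.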 The settings on record: S. cerevisiae rad50 strain growth inhibition, active compounds read high; at 50.0 µM unless noted. The essentials: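 Vehicle-treated cultures provide the reference for the growth inhibition reported for compound-exposed, repair-deficient yeast.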
A short description of assay [2]: NCI Yeast Anticancer Drug Screen. Data for the mec2-1 strain (AID 157). Conditions: S. cerevisiae mec2-1 strain, active compounds read high; at 50.0 µM unless noted. The essentials:
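Growth inhibition is read against vehicle-treated controls after compound exposure of the mec2-1 yeast strain, which is defective in DNA damage repair or cell cycle control.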

A short description of assay [3]: NCI Yeast Anticancer Drug Screen. Data for the sgs1 mgt1 strain (AID 161).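 Also: 0% = growth of cultures given vehicle only.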 Conditions: S. cerevisiae sgs1 mgt1 strain, active compounds read high; at 50.0 µM unless noted. The essentials: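 This yeast growth screen uses a strain with defined DNA-repair lesions; compound-treated growth is compared with vehicle-treated growth.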
A short description of assay [4]: NCI Yeast Anticancer Drug Screen. Data for the cln2 rad14 strain (AID 165).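 Also: 0% = growth equal to vehicle treated cultures.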 Conditions: S. cerevisiae cln2 rad14 strain, active compounds read high; at 50.0 µM unless noted. The method in brief: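 Growth inhibition, relative to vehicle-treated controls, is the read-out. The test organism is a yeast strain with defined genetic alterations, cln2 rad14.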
Assay [5] is described as follows: NCI Yeast Anticancer Drug Screen. Data for the bub3 strain (AID 167). The settings on record: S. cerevisiae bub3 mutant strain, active compounds read high; at 50.0 µM unless noted. The method in brief:
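Mutant yeast screening strain plus compound; vehicle-treated cultures serve as the 0% inhibition reference.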

Assay [6] in a line: NCI Yeast Anticancer Drug Screen. Data for the mlh1 rad18 strain (AID 175). Conditions: S. cerevisiae mlh1 rad18 strain growth inhibition, active compounds read high; at 50.0 µM unless noted. The method in brief:
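Cells of a genetically altered yeast strain, deficient in DNA damage repair, were treated with compound. Their growth was then compared with that of vehicle-treated cultures to give inhibition.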

In the case of `CCOC(=O)/C(C#N)=C/c1ccc(C)cc1`, the growth inhibition in assay [1] was 10.4%; in assay [2] it was 15.8%; in assay [3], 11.2%; in assay [4] it was 6.15%; in assay [5], 22.3%; in assay [6] it was 22.9%.
With `O=C1c2cc(F)ccc2-c2c(F)ccc(F)c21`, the growth inhibition in assay [1] was 38.1%; in assay [2] it was 8.7%; in assay [3], 27.7%; in assay [4] it was 11.1%; in assay [5], 23.6%; in assay [6] it was 23.5%.
In the case of `COc1cc(OC)cc(C(=O)CC(=O)c2cc(OC)cc(OC)c2)c1`, the growth inhibition in assay [1] is -49.6%; in assay [2], -38.3%; in assay [3], -69%; in assay [4], -7.9%; in assay [5], -33.4%; in assay [6], -26.1%.
Turning to `COc1cc(OC)c(-c2cc(=O)c3c(OC)c(OC)c(OC)c(OC)c3o2)cc1OC`, the growth inhibition in assay [1] is -2.95%; in assay [2], -3.8%; in assay [3], -2.8%; in assay [4] it was -44%; in assay [5], 36.2%; in assay [6] it was -21.1%.
For `CCOC(=O)C1=C(C)NC(c2ccco2)=C(C#N)C1c1cccc([N+](=O)[O-])c1` (stereo unspecified), the growth inhibition is 59.8% in assay [1]; 33.4% in assay [2]; 66% in assay [3]; 68.7% in assay [4]; 63.6% in assay [5]; 70.8% (active) in assay [6].
As for `N#CC(C#N)=C1SC(=Nc2ccccc2)C(=Nc2ccccc2)N1c1ccccc1`, the growth inhibition was 11.6% in assay [1]; 6.05% in assay [2]; 19.2% in assay [3]; 7.1% in assay [4]; 21.6% in assay [5]; 16.4% in assay [6].
In the case of `CC1(C)CNC[C@]2(C)OCCCO[C@@]3(C)CNCC(C)(C)NC(=O)[C@](C)(CNCC(C)(C)NC3=O)OCCCO[C@](C)(CNCC(C)(C)NC2=O)C(=O)N1`, the growth inhibition in assay [1] is -33.2%; in assay [2] it was -22.2%; in assay [3] it was -32.1%; in assay [4], 0.5%; in assay [5], -17.1%; in assay [6], -46.2%.
For `CCCOC(=O)CCCC(=O)N(C(C)C)C(C)C`, the growth inhibition in assay [1] is -12.3%; in assay [2] it was -2.7%; in assay [3], 12.2%; in assay [4] it was -29.5%; in assay [5], 21.9%; in assay [6] it was 4.65%.
Take `CC1(C)CC(=O)C=C(n2ccccc2=O)C1`: the growth inhibition is 2.7% in assay [1]; -5.3% in assay [2]; 0.15% in assay [3]; 7.5% in assay [4]; -19.8% in assay [5]; -1.8% in assay [6].
As for `c1ccc2c(c1)ncn2Sn1cnc2ccccc21`, the growth inhibition in assay [1] is 1.8% and 2.7%; in assay [2], 16.9% and -0.1%; in assay [3] it was 3.8% and -3.35%; in assay [4], -12.4% and 15.5%; in assay [5] it was 2.95% and 11.1%; in assay [6], 6.9% and 20.9%.
For the compound `O=C1c2ccccc2C(=O)c2c1ccc1c3ccccc3n(-c3ccccc3)c21`, the growth inhibition in assay [1] was 7.4%; in assay [2], 4.2%; in assay [3], 18.4%; in assay [4] it was -5.2%; in assay [5], 6.65%; in assay [6] it was 15.7%.
`c1ccc(N=C(Nc2ccccn2)Nc2ccccn2)nc1`: the growth inhibition in assay [1] was 5.15%; in assay [2], -7.2%; in assay [3], 1.1%; in assay [4], -34%; in assay [5] it was -14.7%; in assay [6] it was -25.1%.
For `Cc1c(Cl)cccc1NC(=O)C(C)NCC(C)C` (stereo unspecified), the growth inhibition in assay [1] was -4.4%; in assay [2] it was -0.2%; in assay [3], -6.05%; in assay [4], -11.7%; in assay [5], 14.8%; in assay [6], -19.6%.
On to `CCOC(=O)c1ccc(-c2ccc(Cl)cc2)[nH]1`, for which the growth inhibition in assay [1] was -7.3%; in assay [2], 0%; in assay [3], -3%; in assay [4], 2.45%; in assay [5] it was 34%; in assay [6] it was 3.2%.
With `O=[N+]([O-])c1ccc(N(CCO)CCO)cc1`, the growth inhibition is 1.05% in assay [1]; -12.8% in assay [2]; -1.75% in assay [3]; 9.25% in assay [4]; -6.4% in assay [5]; -17.1% in assay [6].
For the compound `O=C(OC1CCCCCCC1OC(=O)c1ccc([N+](=O)[O-])cc1)c1ccc([N+](=O)[O-])cc1` (stereo unspecified), the growth inhibition in assay [1] is 7.05%; in assay [2], 1.85%; in assay [3] it was 6.4%; in assay [4], 11.8%; in assay [5] it was -4.8%; in assay [6], 1.7%.
For the compound `C/C=C/C(=O)Nc1cccc(OC(=O)NC(C)(C)C)c1`, the growth inhibition in assay [1] is 9.2%; in assay [2], 13.1%; in assay [3] it was 3.55%; in assay [4], -2%; in assay [5], 18%; in assay [6] it was 1.65%.
Turning to `CCOC(=O)C(CCc1ccccc1)C(C)=O` (stereo unspecified), the growth inhibition in assay [1] is -0.75%; in assay [2], -7.95%; in assay [3], -0.25%; in assay [4], 40.5%; in assay [5] it was 2.45%; in assay [6] it was -11.8%.
On to `CC1(C)OC1CS(=O)c1ccccc1` (stereo unspecified), for which the growth inhibition in assay [1] was -6.1%; in assay [2], -5.4%; in assay [3] it was -14.5%; in assay [4], -17.4%; in assay [5], 5.5%; in assay [6], -42.8%.
For the compound `OCc1ccccc1Sc1ccccc1CO`, the growth inhibition in assay [1] is 15.8%; in assay [2] it was -8.6%; in assay [3], 2.6%; in assay [4], 11.8%; in assay [5], -31.6%; in assay [6], 24%.
For the compound `Clc1cccc(Nc2ncnc3nc[nH]c23)c1`, the growth inhibition is 7.15% in assay [1]; 0.25% in assay [2]; 5.1% in assay [3]; -12.2% in assay [4]; -12.9% in assay [5]; 0.5% in assay [6].
For the compound `NNC(=O)Oc1cccc2ccccc12`, the growth inhibition in assay [1] is 22.1%; in assay [2] it was 19.3%; in assay [3], 9.9%; in assay [4] it was -4.4%; in assay [5] it was 36.4%; in assay [6] it was 42.5%.
For `Nc1nc(CC2(O)CCCCC2)cc(-c2ccccc2)n1`, the growth inhibition in assay [1] was 49%; in assay [2] it was 29.6%; in assay [3] it was 21.1%; in assay [4], 55.2%; in assay [5] it was 45.5%; in assay [6] it was 44.8%.
Turning to `CCSc1nnc(Sc2c3ccccc3nc3ccccc23)s1`, the growth inhibition is 26.9% in assay [1]; 3.15% in assay [2]; -13.1% in assay [3]; 11.4% in assay [4]; 16.8% in assay [5]; 76% (active) in assay [6].
As to `NC(=S)/N=C/c1c(O)c2ccccc2oc1=O`, the growth inhibition was -15.8% in assay [1]; 3.95% in assay [2]; -37.5% in assay [3]; 3.5% in assay [4]; -12.7% in assay [5]; -35% in assay [6].
Turning to `COC(=O)CC1C(C)(C)C(=O)C2CC3=C4CC(=O)OC(c5ccoc5)C4(C)CCC3C1(C)C2=O` (stereo unspecified), the growth inhibition was 1.3% in assay [1]; 2.4% in assay [2]; -20.1% in assay [3]; -8.3% in assay [4]; -31.9% in assay [5]; 16.8% in assay [6].
In the case of `NC(=S)Nc1ccc(Br)cc1`, the growth inhibition in assay [1] is -0.85%; in assay [2], 23.6%; in assay [3], 25.5%; in assay [4] it was 34.8%; in assay [5], -4.05%; in assay [6], 7.6%.
`Cc1ccc(S(=O)(=O)OC2CSS(=O)CC2OS(=O)(=O)c2ccc(C)cc2)cc1` (stereo unspecified): the growth inhibition is 12.8% in assay [1]; -3.15% in assay [2]; 4.45% in assay [3]; 19.1% in assay [4]; -1.4% in assay [5]; 21.1% in assay [6].
On to `CCC(CN)C(F)(F)C(F)(F)C(F)(F)F` (stereo unspecified), for which the growth inhibition in assay [1] was 4.65%; in assay [2], -12.2%; in assay [3], -5.45%; in assay [4] it was 2.7%; in assay [5], 8.3%; in assay [6], 6.05%.
Turning to `COc1cc(C(C)=O)ccc1OCOc1ccc(C(C)=O)cc1OC`, the growth inhibition was -4.65% in assay [1]; -23.6% in assay [2]; -3.7% in assay [3]; -43% in assay [4]; 5.95% in assay [5]; -5.55% in assay [6].
For the compound `CC1CC(C)OC(C(Br)CBr)O1` (stereo unspecified), the growth inhibition is 5.05% in assay [1]; -10.9% in assay [2]; -4.8% in assay [3]; 15% in assay [4]; -13.9% in assay [5]; 12.1% in assay [6].
Regarding `OCC1=CC(O)C2C=COC(OC3OC(CO)C(O)C(O)C3O)C12` (stereo unspecified), the growth inhibition in assay [1] is -15.9%; in assay [2], -24.6%; in assay [3], -19.1%; in assay [4] it was -6.45%; in assay [5], -32%; in assay [6], -31.1%.
As to `O=S(=O)(O)c1ccc(Nc2ccccc2)cc1`, the growth inhibition in assay [1] was -1.2% and 5.95%; in assay [2], -38.8% and -24.1%; in assay [3], -11%; in assay [4], -18.3%; in assay [5], 2%; in assay [6], -20.9% and 6.2%.
In the case of `N#Cc1ccc(/C=C(/C(=O)c2ccccc2)c2ccccc2)cc1`, the growth inhibition in assay [1] was 7.35%; in assay [2] it was -31.9%; in assay [3], 0.2%; in assay [4], 6.85%; in assay [5], -23.8%; in assay [6], -3.35%.
Regarding `COS(=O)(=O)N(C)c1nc(N(C)C)nc(N(C)C)n1`, the growth inhibition in assay [1] was -2.25%; in assay [2], -12.2%; in assay [3] it was -1.2%; in assay [4] it was 22.9%; in assay [5] it was 3.95%; in assay [6], -0.95%.
As to `c1ccc(-c2nc3ccccc3s2)cc1`, the growth inhibition was 25.2% and 18.6% in assay [1]; -22.4% and -0.5% in assay [2]; 24.1% and -17.9% in assay [3]; 23.8% and -20.2% in assay [4]; 8.55% and -4.35% in assay [5]; 40.4% and 2.6% in assay [6].
